Results from PubChem BioAssay AID624263 (National Center for Advancing Translational Sciences (NCATS), 2012).
The campaign covered roughly 410,000 compounds. About 820 (0.2%) were called active. Roughly 2% stayed inconclusive and do not appear here. The sample as a whole holds a higher share of actives than the screen did. Unmarked numbers belong to inactive results. Calls come from the whole dose curve; as a rule, active = well fitted activation curve with a large enough effect; inconclusive = small, poorly fitted or top-dose-only effect; inactive = flat fitted curve, though single readings scatter; cell line not stated here.

experiment: A Quantitative High throughput Screen to Identify Chemical Modulators of PINK1 Expression; conditions: PINK1 immunofluorescence, high-content cytometry, 24 h; series mostly up to 76.6 µM; activation (PINK1 increase): at the top concentration; note: nearly all actives have a fitted effect of over 65% in size; for activation (PINK1 increase): % of control where 0% means no effect
From the text: The overall goal of this project is to develop new tools for understanding and treating the mitochondrial basis for neurodegenerative disease such as Parkinson's disease (PD). The PINK1 campaign was developed from recent data pointing towards mitochondrial dysfunction as a major contributor to dopaminergic neuron loss. The discovery of PINK1/Parkin mediated mitophagy has highlighted the potential for mitochondrial quality control as a novel target for therapeutic intervention. […] A second aim of this project is the development of chemical probes to study the mechanics of mitochondrial quality control. As the PINK1/Parkin mitophagy pathway is a relative recent discovery, no specific chemical probes are available that modulate the process. Presently, only crude tools that cause nonspecific mitochondrial damage are available. To advance the understanding of mitophagy, specific, well characterized chemicals that target various steps of mitophagy regulation need to be developed. New chemical probes may have the ability to dynamically manipulate mitophagy in model organisms such as rodents and zebrafish, advancing our understanding of the process in development and disease. This HTS campaign seeks to discover an activator of PINK1 expression by modulation at the level of post-translational processing.
The PINK1 assay determines the amount and localization of PINK1 protein in a cell using a combination of immunofluorescence and cell staining. The goal of the assay is to determine small molecules that can increase the expression of Pink1 on or inside the cell's mitochondria (ideally without mitochondrial depolarization) using a stable cell line. Since PINK1 protein is rapidly degraded in un-perturbed cells, compounds that induce the enhancement of PINK1 protein expression are identified by determining PINK1 immunofluorescence in conjunction with a mitochondrial, cell, and nuclear marker post fixation. To facilitate rapid high content screening, the primary assay is run in a decision-based HTS mode where compound titration data collected by laser-scanning microplate cytometers is processed and only promising compound series are passed off for high content drill down.
1 Add cells to black, clear-bottom, low-base 1536-well plates 6 uL (250 cells/well)
2 Incubate in TC incubator (12 hours)
3 Pin compounds or DMSO controls 23 nL (5 concentrations per compound set)
4 Dispense CCCP to control columns
5 Incubate in TC incubator 24 hours
6 Aspirate media and fix cells (5 uL of fixative containing nuclear dye)
7 Incubate 15 minutes at RT
8 Wash in PBSTween (12 uL/well)
9 Wash in PBSTriton (12 uL/well)
10 Aspirate wash and add Blocking buffer (4 uL/well)
12 Aspirate block and add primary antibodies 3.5 (uL/well)
13 Incubate 12 hours at 10 degrees C
14 Wash in PBSTween-20 two times (12 uL/well)
15 Aspirate wash and add secondary antibodies (12 uL/well)
17 Wash in PBSTween (12 uL/well)
18 Wash in PBSTween with cell stain (12 uL/well)
19 Read plates on Acumen EX3 and determine Wells2Cells coordinates
Potency is the fitted concentration of half-maximal effect.

SMILES | activation (PINK1 increase) | Potency
C=COC(=O)N1CCN(/[N+]([O-])=N/Oc2ccc([N+](=O)[O-])cc2[N+](=O)[O-])CC1 | 1.32% | 
C(=Nc1ccc(/C=C/c2ccnc3ccccc23)cc1)Nc1ccc(/C=C/c2ccnc3ccccc23)cc1 | -0.124% | 
Cn1nccc1C(=O)NCC1CCC2(CCN(Cc3c(O)ccc4ccccc34)CC2)O1 (configuration not stated) | -0.145% | 
Cc1ccc(C(=O)Nc2nc(-c3ccccc3)ns2)cc1 | 14.4% | 
COc1cc(=O)n2c(c1C(=O)N(C)Cc1nonc1C)CCN(C(=O)c1ccc(C)cc1C)CC2 | -0.189% | 
COc1cc(OC)c(/C=C/c2ccnc3ccccc23)c(OC)c1 | 8.99% | 
Cc1ccc(-c2ccnc(-n3ncc(C(=O)N(C)Cc4cccc5ncccc45)c3C3CC3)n2)o1 | 0.511% | 
Cc1ccc(C(=O)Nc2cccc(-c3nc(CNC(=O)c4ccccc4-n4cccn4)c(C)o3)c2)s1 | 1.36% | 
Cc1ccc(NC(=O)CCCNC(=O)c2ccc(Cl)cc2)cc1S(=O)(=O)N1CCCCC1 | 2.17% | 
CCC1(C2CCN(C(=O)c3cccc(F)c3F)CC2)NC(=O)N(CCc2scnc2C)C1=O (configuration not stated) | 0.188% | 
CN(C)c1ccc(C=Nc2ccc(/C=C/c3ccnc4ccccc34)cc2)cc1 | -0.636% | 
N#C/C(=C/c1ccc(N2CCCCC2)o1)C(=O)NCCc1c[nH]c2ccccc12 |  | 11.2 µM (active)
Cc1cc(-c2ccnc(-n3ncc(C(=O)NC(C)(C)CO)c3C3CC3)n2)c(C)s1 | 0.0821% | 
COc1ccccc1CNC(=O)C1CCN(S(=O)(=O)c2ccc3c(c2)OCCO3)CC1 | 1.24% | 
COc1ccccc1CNc1ncncc1-c1cccnc1 | -0.566% | 
Oc1c(Cl)cc(Cl)c(Cl)c1Cc1c(O)c(Cl)cc(Cl)c1Cl |  | 2.82 µM (active)
COc1ccccc1CNc1nc(-c2c(C)noc2C)nc2ccccc12 | 2.49% | 
O=C(NCc1cc(C(F)(F)F)cc(C(F)(F)F)c1)C1CC(c2cccc(F)c2)=NO1 (configuration not stated) | 9.67% | 
COC(=O)C1CCCCN1Cc1ccc2c(c1)CN(Cc1cc(OC)c3c(c1)OCO3)CCO2 (configuration not stated) | 0.531% | 
CCS(=O)(=O)Nc1cc(C(=O)N2C[C@@H](C)O[C@@H](C)C2)c2c(c1)nc(-c1ccccc1)n2C | 0.73% | 
COc1ccccc1CNC(=O)C1CCN(C(=O)[C@@H]2Cc3ccccc3CN2)CC1 | -0.408% | 
CCCS(=O)(=O)NCc1c(C)ncc2c1CCN(C(=O)c1ccc(F)c(F)c1)C2 | 0.24% | 
Cc1cnc(C)c(-c2cc(F)c3c(c2)CC(CNC(=O)c2cccc(Cn4cccn4)c2)O3)n1 (configuration not stated) | 0.0853% | 
COC(=O)c1c(OCc2ccc(F)cc2)cc(=O)n2c1CCN(Cc1ccc3cccnc3c1)CC2 | 0.408% | 

SMILES | activation (PINK1 increase) | Potency
O=C(c1cc(C(F)(F)F)cc(C(F)(F)F)c1)N1CCC[C@@]2(CCN(c3ccccn3)C2)C1 | 1.27% | 
Cc1ccc(S(=O)(=O)NCCN2CCOCC2)cc1C |  | 14.1 µM (active)
CC(C)(C(=O)NO)c1ccccc1 | 0.961% | 
COc1c2c(cc3occ(-c4ccc5c(c4)OCO5)c(=O)c13)OC(C)(C)C=C2 | 1.47% | 
CC(C)Oc1cc(F)ccc1-c1cc(C(=O)Nc2ccc(F)cc2)[nH]n1 | 1.71% | 
COc1ccc2cc(-c3nc(Cl)c4c5c(sc4n3)CC(C)CC5)c(=O)oc2c1 (configuration not stated) |  | 15.8 µM (active)
Cc1ccc(OCC(O)CN2CCN(CC(O)COc3ccc(C)cc3Cl)CC2)c(Cl)c1 (configuration not stated) |  | 11.2 µM (active)
C[C@@H]1CN(Cc2ccc3c(c2)CN(Cc2ccc(Oc4ncccn4)cc2)CCO3)C[C@H](C)O1 | 0.0196% | 
N#Cc1ccc(C(=O)Nc2nc(-c3cccs3)c(C(=O)C(F)(F)F)s2)cc1 |  | 6.31 µM (active)
CN(C)C(=O)[C@@H]1C[C@@H](Sc2nc3ccccc3[nH]2)CN1Cc1ccc(Cl)cc1 | -0.905% | 
O=C(NCC1Cc2cc(F)cc(-c3cnccn3)c2O1)C1COc2ccccc2O1 (configuration not stated) | 0.603% | 
OC(CBr)C[n+]1cccc2cc(Br)ccc21 (configuration not stated) | -0.654% | 
O=C(Nc1ccccc1C(F)(F)F)c1nc(S(=O)(=O)Cc2ccccc2F)ncc1Cl | 3.33% | 
CC(C)c1cc(C(=O)N2CCOc3ccc(CN4CCC(Oc5cccnc5)CC4)cc3C2)n[nH]1 | 0.462% | 
CC(/C=C/c1ccco1)=N/NC(=O)C1COc2ccccc2O1 (configuration not stated) | 9.76% | 
CCCCn1c(SCC(=O)N2CCOCC2)nc2c1c(=O)n(C)c(=O)n2C | 2.85% | 
CN(C)c1ccc(/C=C2\C=Cc3ccccc32)cc1Br | 2.66% | 
COc1ccc(CN(C)CCn2cc(C(=O)N3CCSCC3)nn2)cc1C | -0.0428% | 
c1ccc(CN2CCN(Cc3ccc4c(c3)CN(Cc3c[nH]c5ccccc35)CCO4)CC2)nc1 | -1.03% | 
CS(=O)(=O)c1ccccc1C(=O)Nc1ccc2sccc2c1 | 1.33% | 
COc1cc(=O)n2c(c1C(=O)NCc1ccco1)CCN(Cc1ccccc1)CC2 | -0.574% | 
CCOc1ccc(S(=O)(=O)N2CCN(C(=S)NCC3CCCO3)CC2)cc1 (configuration not stated) | 1.31% | 
CCc1nc2cc(C(=O)NCC3CCS(=O)(=O)C3)cc(NC(=O)c3ccccc3OC)c2n1C (configuration not stated) | 0.746% | 
